The values below come from PubChem BioAssay (NCATS).

Results filed as inconclusive are left out. The source made the active and inactive calls. The call rests on the fitted dose curve; in most records, active means well fitted cell-killing curve with a large enough effect; inconclusive means small, poorly fitted or top-dose-only effect, or effect the other way; inactive means flat fitted curve, though single readings scatter.
On the % scale 0 is the no-effect control and ±100 the full control effect; potency means the concentration at half of the fitted maximal effect.

The subject of the first test is C33A. In words: Primary qHTS to identify gynecologic anti-cancer compounds using libraries of approved drugs and bioactive compounds (AID 1345084). Further: nearly all actives have a fitted effect of over 55% in size. Conditions: Gynecologic cancer cell panel viability, ATPlite luminescence, 48 h; series mostly up to 57.5 µM; activity change, negative = cytotoxicity: at the top concentration. A digest of the protocol: (§1)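 Measured: luminescence after ATPlite addition (15 min, RT). Exposure: 48 h, 37 C, 5% CO2.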
On the technique in general: In qHTS, concentration-response curves come from the screen itself.
With `CN1CCC(NC(=O)c2cc(-c3c(O)cc(O)cc3Oc3ccc([N+](=O)[O-])cc3)on2)CC1`, the Potency was 0.708 µM (active).

As for `Nc1nc2c(ncn2C2OC3COP(=O)(O)OC3C2O)c(=O)[nH]1` (stereo not given), the “activity change, negative = cytotoxicity” value is 7.01% (inactive).

`Cn1ncc(Cl)c1-c1cc(C(=O)N[C@H](CN)Cc2cccc(F)c2)sc1Cl`: the Potency was 11.2 µM (active).

Consider `Cn1ncnc1[C@H]1c2n[nH]c(=O)c3cc(F)cc(c23)N[C@@H]1c1ccc(F)cc1`, for which the “activity change, negative = cytotoxicity” value is -31% [at 25.3 µM] (inactive).

`CC(F)(F)CN1CCOc2c(nn(-c3ccccc3Cl)c2-c2ccc(Cl)cc2)C1=O`: the “activity change, negative = cytotoxicity” value was 17.7% (inactive).

Turning to `CN[C@@H]1[C@H](O[C@H]2[C@H](O[C@@H]3[C@@H](O)[C@H](O)[C@@H](N=C(N)N)[C@H](O)[C@H]3N=C(N)N)O[C@@H](C)[C@]2(O)CO)O[C@@H](CO)[C@H](O)[C@H]1O`, the “activity change, negative = cytotoxicity” value was 21.3% (inactive).

A further test relates to CAOV3. Described as above. Conditions: Gynecologic cancer cell panel viability, ATPlite luminescence, 48 h; series mostly up to 57.5 µM; activity change, negative = cytotoxicity: at the top concentration. The essentials:
as §1
A general note: ATP-based viability assays read luminescence as a measure of living cells.
`CCCSc1nc(N[C@@H]2C[C@H]2c2ccc(F)c(F)c2)c2nnn([C@@H]3C[C@H](OCCO)[C@@H](O)[C@H]3O)c2n1`: the “activity change, negative = cytotoxicity” value was 0.269% (inactive).

As to `C[C@H](Oc1cc(-n2cnc3ccc(CN4CCN(C)CC4)cc32)sc1C(N)=O)c1ccccc1C(F)(F)F`, the “activity change, negative = cytotoxicity” value is -8.19% (inactive).

Regarding `COC1CC(=O)C23C(=O)NC(Cc4c[nH]c5ccccc45)C2C(C)C2(C)OC2C3/C=C/CC(C)CC1O` (stereo not given), the “activity change, negative = cytotoxicity” value is -22.5% [at 25.3 µM] (inactive).

For the compound `Cc1cc(OCCCS(C)(=O)=O)cc(C)c1-c1cccc(COc2ccc(C3=CC(=O)NS3=O)cc2)c1` (stereo not given), the “activity change, negative = cytotoxicity” value is 0.604% (inactive).

On to `C=C1[C@H]2CC[C@H](C(=O)O)[C@@]23CC[C@H](C3)C1(C)C`, for which the “activity change, negative = cytotoxicity” value is -3.16% (inactive).

For the compound `CC(C)(O)C1Cc2c(ccc(C(=O)CCc3ccccc3)c2O)O1` (stereo not given), the Potency was 10 µM (active).

As to `Cn1ncc(Cl)c1-c1cc(C(=O)N[C@H](CN)Cc2ccc(F)c(F)c2)sc1Cl`, the “activity change, negative = cytotoxicity” value was -11.4% (inactive).

On to `C/C1=C\[C@@H](C)C[C@@H](C)[C@@H](Cc2cnco2)OC(=O)/C(C)=C/[C@@H](C)C[C@@H](C)[C@@H](Cc2cnco2)OC1=O`, for which the “activity change, negative = cytotoxicity” value was -23.8% [at 25.3 µM] (inactive).

`C=CC(=O)N1CCCC(n2nc(-c3ccc(Oc4ccccc4)cc3)c3c(N)ncnc32)C1` (stereo not given): the “activity change, negative = cytotoxicity” value was -13.2% (inactive).

`CCC(CC)C(c1ccc(Nc2nc3ccccc3s2)cc1)n1cncn1` (stereo not given): the Potency is 28.2 µM (active).

For `C=C[C@@]1(C)CCC2C(=CCC3[C@]2(C)CCC[C@@]3(C)C(=O)O)C1` (stereo not given in full), the “activity change, negative = cytotoxicity” value is -17.6% (inactive).

Take `COc1ccc(C[C@H]2COC(=O)[C@@H]2Cc2ccc(O[C@@H]3O[C@H](CO)[C@@H](O)[C@H](O)[C@H]3O)c(OC)c2)cc1OC`: the “activity change, negative = cytotoxicity” value is -3.53% [at 25.3 µM] (inactive).

Turning to `CN(C)C(=O)NC1(c2ccccc2)CCN(CCC[C@]2(c3ccc(Cl)c(Cl)c3)CCCN(C(=O)c3ccccc3)C2)CC1`, the Potency was 20 µM (active).

Take `CN(C)c1cccc(Oc2cnc(Nc3cccc(O)c3)nc2)c1`: the “activity change, negative = cytotoxicity” value was 13.2% (inactive).

Consider `FC(F)(F)c1ccccc1-c1cc(C(F)(F)F)c2nc(C3=NOC4(CCCCC4)C3)[nH]c2c1`, for which the “activity change, negative = cytotoxicity” value is 0.608% (inactive).

For `CC(C)NCCCn1c(Sc2cc3c(cc2I)OCO3)nc2c(N)ncnc21`, the Potency was 1.58 µM (active).

As for `Nc1ncnc2c1nc(Cl)n2C1OC2COP(=O)(O)OC2C1O` (stereo not given), the Potency is 5.62 µM (active).

Take `O=C(C1CCCCC1)N(CCN1CCN(c2ccccc2O)CC1)c1ccccn1`: the “activity change, negative = cytotoxicity” value is 5.63% (inactive).

As for `CC(=O)O[C@@]12CO[C@@H]1C[C@H](O)[C@@]1(C)C(=O)[C@H](O)C3=C(C)[C@@H](OC(=O)[C@H](O)[C@@H](NC(=O)OC(C)(C)C)c4ccccc4)C[C@@](O)([C@@H](OC(=O)c4ccccc4)C12)C3(C)C` (stereo not given in full), the “activity change, negative = cytotoxicity” value was -26.3% [at 25.3 µM] (inactive).

In the case of `Cc1[nH]c(/C=C2\C(=O)Nc3cc(-c4ccccc4)ccc32)c(C)c1CCC(=O)O`, the “activity change, negative = cytotoxicity” value is -20.6% (inactive).

For the compound `Cc1ccc(O)cc1Nc1ccnc(Nc2cccc(C(N)=O)c2)n1`, the “activity change, negative = cytotoxicity” value was -27.7% (inactive).

Regarding `NCC1CCN(c2nccc(-c3ccc4ccccc4c3)n2)CC1`, the Potency was 28.2 µM (active).

Consider `COC(=O)CC1OC(C)C2=C(O)c3c(O)cccc3C(=O)C23OC13` (stereo not given), for which the Potency is 3.55 µM (active).

As to `O=C(Nc1nc2cc(C(F)(F)F)cc(NC3CC3)n2n1)c1cccnc1`, the “activity change, negative = cytotoxicity” value was 8.96% (inactive).

Regarding `CN1CCC(NC(=O)c2cc(-c3c(O)cc(O)cc3Oc3ccc([N+](=O)[O-])cc3)on2)CC1`, the Potency was 0.398 µM (active).

With `Nc1nc2c(ncn2C2OC3COP(=O)(O)OC3C2O)c(=O)[nH]1` (stereo not given), the “activity change, negative = cytotoxicity” value was -12.5% (inactive).

Consider `Cn1ncc(Cl)c1-c1cc(C(=O)N[C@H](CN)Cc2cccc(F)c2)sc1Cl`, for which the “activity change, negative = cytotoxicity” value is -22.6% (inactive).

`Cn1ncnc1[C@H]1c2n[nH]c(=O)c3cc(F)cc(c23)N[C@@H]1c1ccc(F)cc1`: the “activity change, negative = cytotoxicity” value was 0.168% [at 25.3 µM] (inactive).

As to `CC(F)(F)CN1CCOc2c(nn(-c3ccccc3Cl)c2-c2ccc(Cl)cc2)C1=O`, the “activity change, negative = cytotoxicity” value is 19.4% (inactive).
